Laboratory results as given in PubChem BioAssay AID686970 (National Center for Advancing Translational Sciences (NCATS), 2013).
Hit rate of the full screen: of about 360,000 compounds, about 6,000 (1.7%) were called active. Roughly 8% stayed inconclusive and do not appear here. Calls follow the shape of the dose curve; as a rule, active = well fitted cell-killing curve with a large enough effect; inconclusive = small, poorly fitted or top-dose-only effect, or effect the other way; inactive = flat fitted curve, though single readings scatter. For the sample, actives were picked, then their nearest neighbours and some compounds at random.

Assay: qHTS for induction of synthetic lethality in tumor cells producing 2HG: qHTS for the HT-1080-NT fibrosarcoma cell line;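 also: NT is the 2HG producing partner of a matched IDH1 knockdown line; nearly all actives have a fitted effect of over 55% in size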;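 as to activity, negative = less viability: 0% = DMSO-treated cells and -100% = media-only wells without cells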
Details: HT-1080-NT fibrosarcoma viability, CellTiter-Glo ATP luminescence, 48 h; series mostly up to 46.1 µM; activity, negative = less viability: at the top concentration
Method in brief: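 Compounds were tested in concentration-response format on HT-1080-NT cells for 48 hours at 37 degrees C. Cell viability came from CellTiter-Glo luminescence; curves were classified by r2, response magnitude and activity.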
Potency is read from the fitted curve at half-maximal effect.

Row | SMILES | activity, negative = less viability | Potency
1 | Nc1ncnc2c1ncn2[C@@H]1O[C@H](C(=O)NS(=O)(=O)c2c(Cl)nc3sccn23)[C@@H](O)[C@H]1O | 4.2% (inactive) | –
2 | Cc1ccc(C(=O)Nc2nc3ccc(Cl)cc3s2)o1 | -1.78% (inactive) | –
3 | Cc1cccc(CN2CCN(C3CN(Cc4cn(Cc5cc(C)cc(C)c5)nn4)S(=O)(=O)C3)CC2)c1 (stereo unspecified) | -14% (inactive) | –
4 | COc1ccc2sc(-c3ccc(S(C)(=O)=O)cc3)c(C#Cc3cncn3C)c2c1 | – | 20.6 µM (active)
5 | C=CCSC1=C(C#N)C(c2cc(Br)c(O)c(OC)c2)CC(=O)N1 (stereo unspecified) | -2.43% (inactive) | –
6 | CCCCCn1c(=O)[nH]c2cc(C(=O)NCCCN3CCCCC3C)ccc2c1=O (stereo unspecified) | – | 23.1 µM (active)
7 | COc1ccc(COC[C@H](CC(C)C)N2CCN(C(=O)c3cccc(C(F)(F)F)c3)CCC2=O)cc1 | -27.2% (inactive) | –
8 | COc1ccc(Br)c(Cn2c(C)c(C(=O)NCc3cccs3)sc2=O)c1 | -1.23% (inactive) | –
9 | COc1ccc(CNS(=O)(=O)c2ccc(-c3cnc(C4CC4)o3)cc2)cc1 | -19.8% (inactive) | –
10 | CC1(C(=O)NCc2ccccc2)CN(S(C)(=O)=O)CC(=O)N1CC(F)(F)F (stereo unspecified) | 20.3% (inactive) | –
11 | O=C(Nc1cccc(F)c1)NC1CCCCCCC1 | -29.5% (inactive) | –
12 | CN(C)C(CNC(=O)c1cc2ccccc2o1)c1ccccc1 (stereo unspecified) | -8.25% (inactive) | –
13 | CC(=O)Nc1cc(-c2cccc(CO)c2)cn2c(-c3cccc(C(F)(F)F)c3)cnc12 | 11.9% (inactive) | –
14 | CC(OC(=O)c1ccc(NC(=O)CC#N)cc1)C(=O)Nc1ccc(S(=O)(=O)N2CCCC2)cc1 (stereo unspecified) | -0.404% (inactive) | –
15 | C[C@@H]1CN([C@@H](C)CO)S(=O)(=O)c2ccc(C#Cc3cccc(F)c3)cc2O[C@H]1CN(C)S(=O)(=O)c1cn(C)cn1 | -24.4% (inactive) | –
16 | COC(=O)CC1=NN(c2ccccc2)C(=O)C1 | 9.15% (inactive) | –
17 | N#Cc1cccc(NC(=O)COC(=O)c2ccccc2C(=O)c2ccc(Cl)c([N+](=O)[O-])c2)c1 | – | 7.31 µM (active)
18 | COCc1[nH]nc2c1C(C1C=CCCC1)C(C#N)=C(N)O2 (stereo unspecified) | – | 14.1 µM (active)
19 | CCS(=O)(=O)Nc1ccc(C2=NN(C(C)=O)C(c3cccs3)C2)cc1 (stereo unspecified) | – | 23.1 µM (active)
20 | Cc1ccc(S(=O)(=O)N[C@H]2CCC[C@@H]2O)cc1 | 14.8% (inactive) | –
21 | CCc1nc2ccc(C(=O)NCCNC(C)=O)cn2c1N(CC)Cc1cccc(Br)c1 | 25.8% (inactive) | –
22 | COc1ccc(C(=O)N2CCCCC2c2cc(C(=O)Nc3ccc(F)c(Cl)c3)no2)cc1 (stereo unspecified) | -21.2% (inactive) | –
23 | O=C(C[C@H]1C[C@@H]2c3cc(NC(=O)C4CCC4)ccc3O[C@@H]2[C@H](CO)O1)NC1CCCCC1 | 4.93% (inactive) | –
24 | CCOC1=C2[C@@H](CN(S(=O)(=O)c3ccc(C)cc3)[C@H]2c2ccccc2F)[C@H]2C(=O)N(Cc3ccccc3)C(=O)[C@H]2C1 | -0.579% (inactive) | –

Row | SMILES | activity, negative = less viability | Potency
25 | COC(=O)c1ccc2nc(-c3ccc(Cl)cc3)c(Cc3cccc(F)c3)n2c1 | 1.35% (inactive) | –
26 | COCCCNC(=O)c1cccc2c(-c3ccc(O)c(OC)c3)coc12 | -6.37% (inactive) | –
27 | Oc1c(Cl)cc(Cl)c(Cl)c1Cc1c(O)c(Cl)cc(Cl)c1Cl | – | 5.8 µM (active)
28 | N#Cc1ccc(C(C(=O)NCc2ccccc2)n2c(=O)c(-c3ccco3)nc3ccccc32)cc1 (stereo unspecified) | -3.23% (inactive) | –
29 | Cc1cccc(NS(=O)(=O)c2ccc(C)c(C(N)=O)c2)c1 | 4.32% (inactive) | –
30 | CCCCCCCN=C(C)c1ccccc1O | 19.4% (inactive) | –
31 | Cc1cccc(C)c1NC(=O)CNC(=O)c1ccc(N2CCOCC2)c([N+](=O)[O-])c1 | -0.0226% (inactive) | –
32 | Cc1cccc(C)c1NC(=O)N1CC(C)OC(C)C1 (stereo unspecified) | 2.26% (inactive) | –
33 | COCOCCn1cc(CN2CCS(=O)(=O)N(Cc3ccc(-c4ccccc4)cc3)C(CC(C)C)C2=O)nn1 (stereo unspecified) | -10% (inactive) | –
34 | CCc1nc2c(OCc3ccccc3)cccn2c1N(C)C(=O)c1ccco1 | 21.7% (inactive) | –
35 | O=S1(=O)CC(N2CCN(CCO)CC2)CN1Cc1cn(Cc2ccc(Cl)cc2)nn1 (stereo unspecified) | 18.6% (inactive) | –
36 | CCOc1ccccc1NC(=O)Cn1nnc(C(=O)NCc2cccs2)c1N | – | 0.461 µM (active)
37 | COCCCN1C(=O)C(CC(=O)NCc2cccs2)CC(C(=O)N2CCOCC2)=C1C (stereo unspecified) | 13.1% (inactive) | –
38 | CCCOc1ccc(C2NC(=O)NC(c3ccccc3)=C2C(C)=O)cc1OCC (stereo unspecified) | 6.35% [at 9.24 µM] (inactive) | –
39 | COc1ccccc1-n1c(SCC(=O)Nc2ccc(Cl)cc2)nc(O)c(Cc2ccccc2)c1=O | -8.27% (inactive) | –
40 | CC(C)(C)c1ccc(/C=C/C(=O)Nc2ncccn2)cc1 | -10.7% (inactive) | –
41 | Cc1ccn2c(-c3csc(Nc4ccc(C(=O)O)cc4)n3)c(C)nc2c1 | -23.2% (inactive) | –
42 | Cc1onc(-c2ccccc2)c1-c1nnc(COC(=O)c2ccc(N(C)C)cc2)o1 | -9.65% (inactive) | –
43 | CCC1NC(=O)c2cccnc2-n2c1nc1ccc(C)cc1c2=O (stereo unspecified) | 16.5% (inactive) | –
44 | CCOC(=O)N1CCN(S(=O)(=O)c2ccc(Br)cc2)CC1 | 10.4% (inactive) | –
45 | O=C(Nc1ccc(Br)cn1)C1CCN(S(=O)(=O)c2cccs2)CC1 | – | 9.2 µM (active)
46 | COc1ccccc1CCNS(=O)(=O)c1cn(C)nc1C | 10.6% (inactive) | –
47 | CC(C)C1CC2=C(C(=O)OC(C)(C)O2)C(c2ccc(F)cc2)O1 (stereo unspecified) | 0.447% (inactive) | –
48 | CC1(C)CN(CCc2ccccc2)C(=O)[C@H]1CC(=O)Nc1ccc(Br)cc1 | -0.774% (inactive) | –

Row | SMILES | activity, negative = less viability | Potency
49 | COc1ccc(CNc2nc(NCc3ccc(OC)cc3)c3ncn(C4CCCC4)c3n2)cc1 | – | 7.31 µM (active)
50 | Cc1cc(C)c2c(c1)cc(C)c1nnc(SCC(=O)Nc3cc(C)on3)n12 | – | 6.31 µM (active)
51 | Oc1c(C(c2ccccn2)N2CCOCC2)ccc2cccnc12 (stereo unspecified) | – | 0.355 µM (active)
52 | Cc1ccnc(NC(=O)c2ccoc2C)c1 | -27.2% (inactive) | –
53 | O=C(NCCc1ccc(Cl)cc1)c1cccc(N2CCCC2=O)c1 | 12.6% (inactive) | –
54 | CCN(CC)C(=O)C1=C(C)N(Cc2ccc(OC)cc2)C(=O)C(CC(=O)NCCCCc2ccccc2)C1 (stereo unspecified) | -11.6% (inactive) | –
55 | CCN(CC)C(=O)C1=C(C)N(Cc2ccc(F)cc2)C(=O)C(CC(=O)NC2CCCC2)C1 (stereo unspecified) | -1.24% (inactive) | –
56 | CCCCN1C[C@H](c2ccc(Br)cc2)[C@@H](CC(=O)Nc2ccc(Br)cc2)C1=O | -4.62% (inactive) | –
57 | CC(=O)c1cccc(-c2cnc3c(NC=O)cc(-c4ccccc4Oc4ccccc4)cn23)c1 | -41.4% (inactive) | –
58 | COc1cccc(-c2ccc3c(c2)N(Cc2ccccc2OC)C(=O)C(C)S3)c1 (stereo unspecified) | 14% (inactive) | –
59 | CCOC(=O)C1=CCC(c2ccc(F)cc2)N(S(=O)(=O)c2ccc(C)cc2)C1 (stereo unspecified) | -28.5% (inactive) | –
60 | COc1ccc(CNC(=O)c2nnn(CC(=O)Nc3cc(C)cc(C)c3)c2N)cc1 | 1.9% (inactive) | –
61 | Cc1cc(C)cc(OCC(=O)NNC(=O)c2cc3ccccc3oc2=O)c1 | 10.5% (inactive) | –
62 | COc1ccc(CCNC(=O)Nc2ccc3c(c2)c(=O)n(C)n3C)cc1OC | 18.5% (inactive) | –
63 | Cc1[nH]c(=O)c(C(=O)/C=C/c2ccccc2)c2c1CCCC2 | – | 7.08 µM (active)
64 | CCOC(=O)C1CCCN(C(=O)c2cccc3ccccc23)CC1 (stereo unspecified) | 8.59% (inactive) | –
65 | Cc1ccsc1C(=O)OCC(=O)c1cc(C)n(CC2CCCO2)c1C (stereo unspecified) | -2.95% (inactive) | –
66 | CCOC(=O)c1cc(NC(=O)c2cccnc2)ccn1 | 0.14% (inactive) | –
67 | O=C(NN=Cc1ccccc1)c1ccccc1 | 25.1% (inactive) | –
68 | Cc1cc(Br)cn2c(Cc3ccccc3C(F)(F)F)c(C3CCCCC3)nc12 | 22.8% (inactive) | –
69 | Cc1ccc(S(=O)(=O)NN=C2CC(C)(C)CC(=O)C2(C)C)cc1 | 6.95% (inactive) | –
70 | COc1ccc(C(C(=O)NCc2ccccc2)n2c(=O)c(-c3ccccc3)nc3ccccc32)cc1 (stereo unspecified) | -16.2% (inactive) | –
71 | CCCCCc1c(-c2ccc(OC)c(OC)c2)ncn1CCc1ccccc1OC | – | 20.6 µM (active)
72 | COc1cc2nc(N3CCCN(C)CC3)nc(NC(C)C)c2cc1OC | -15.7% (inactive) | –

Row | SMILES | activity, negative = less viability | Potency
73 | COc1ccc(C(=O)Nc2ccccc2C(=O)N/N=C/c2ccc(O)c(OC)c2)cc1 | – | 5.8 µM (active)
74 | Clc1ccc(-c2cc(-c3ccccn3)on2)c(Cl)c1 | -22.7% (inactive) | –
75 | COc1cccc(C(NC(C)=O)c2nc(-c3ccccc3OC)cs2)c1 (stereo unspecified) | -1.79% (inactive) | –
76 | N#Cc1ccc(-c2nc3c(Cl)cc(C(F)(F)F)cn3c2Cc2ccccc2C(F)(F)F)cc1 | 13.4% (inactive) | –
77 | O=C1C=C(c2ccc(Cl)cc2)C(=O)N1Nc1ccccc1 | – | 23.1 µM (active)
78 | COc1ccc(C(O)c2nc(-c3ccc4c(c3)OCO4)cs2)cc1 (stereo unspecified) | 4.1% (inactive) | –
79 | O=C(Nc1ccc(S(=O)(=O)Nc2ccccn2)cc1)c1ccccc1 | -0.939% (inactive) | –
80 | Nc1ncnc2c1ncn2[C@@H]1O[C@H](C(=O)NCC(F)(F)F)[C@@H](O)[C@H]1O | 0.519% (inactive) | –
81 | O=C(NNS(=O)(=O)c1ccc(F)cc1)c1ccc([N+](=O)[O-])cc1Cl | 2.11% (inactive) | –
82 | Cc1nc2ccccc2nc(C)c1=NOCc1ccc(Cl)cc1Cl | 3.79% (inactive) | –
83 | COc1ccc(Oc2c(Cl)cnn(-c3ccccc3)c2=O)cc1 | – | 18.4 µM (active)
84 | CCOC(=O)[C@]12CCCC=C1N(Cc1ccc(Cl)cc1Cl)C(=O)[C@H](CC(=O)N1CCCCC1)C2 | 14.2% (inactive) | –
85 | Cc1nc(C(F)(F)F)ccc1C(=O)N1CCC1(C)C(=O)NS(=O)(=O)c1ccc(F)cc1F (stereo unspecified) | 23.6% (inactive) | –
86 | OC[C@@H]1CN(C2CCCC2)C[C@H](n2cnc3c(NC4CCC4)ncnc32)O1 | 6.22% (inactive) | –
87 | CC(C)(C(=O)NO)c1ccccc1 | -14.5% (inactive) | –
88 | O=C(NCc1ccccc1)c1ccc(S(=O)(=O)Nc2cccc(C(F)(F)F)c2)cc1 | -25.6% (inactive) | –
89 | Cc1nnsc1S(=O)(=O)Cc1ccccc1Cl | 6.73% (inactive) | –
90 | CCCNC(=O)C1(C)CCN1C(=O)C1(c2ccccc2)CC1 (stereo unspecified) | 21.2% (inactive) | –
91 | CCOC(=O)[C@]12CCCC=C1N(CCC1=CCCCC1)C(=O)[C@H](CC(=O)NCCCOC)C2 | -1.32% (inactive) | –
92 | CCOc1ccccc1N1CCN(C(=O)COc2ccc3c(C)cc(=O)oc3c2)CC1 | -0.354% (inactive) | –
93 | CN1CCN(C(=O)c2ccc(-c3cc4nc(NCc5cccnc5)n(C)c(=O)c4s3)cc2)CC1 | -6.36% (inactive) | –
94 | Brc1ccc2nc(-c3ccccc3)c(Cc3ccccc3)n2c1 | 17.3% (inactive) | –
95 | O=S1(=O)CC(N2CCN(Cc3ccccc3F)CC2)CN1Cc1cn(Cc2ccccc2)nn1 (stereo unspecified) | 8.96% (inactive) | –
96 | CCOC(=O)/C(=N\Nc1cc(Cl)ccc1Cl)N1CCN(C)CC1 | – | 16.4 µM (active)
